We go through 7 molecules from PubChem BioAssay (EPA / NIEHS).

Active and inactive are the calls of the source. The calls were made as follows: active = hit-call score of the fitted dose curve at least 0.9, where 1 is the maximum; inactive = score below 0.9.

Experiment [1] is described as follows: APR_HepG2_CellCycleArrest_24hr: Apredica 24-hour HepG2 Assay for Cell Cycle Arrest (AID 2282905).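 Also: cell cycle arrest scored as ratio of 2N to 4N nuclear DNA content.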 The conditions noted are these: imaging, actives raise or lower the signal. In short, it runs like this: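 After 24 h exposure at 0.39–200 uM in 0.5% DMSO, fixed cells received Hoechst 33342 staining. Imaging quantified per-nucleus DNA content; gain or loss fitted against DMSO controls.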

Experiment [2] is described as follows: APR_HepG2_NuclearSize_24hr: Apredica 24-hour HepG2 Assay for Nuclear Size (AID 2282907). Particulars: high-content imaging, actives raise or lower the signal. In short, it runs like this:
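Nuclear size from Hoechst 33342-stained, formaldehyde-fixed HepG2 nuclei imaged by high-content microscopy, after 24 h dosing at ten concentrations from 0.39 to 200 uM in 0.5% DMSO; gain or loss relative to DMSO baseline.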

The nature of experiment [3]: APR_HepG2_CellLoss_24hr: Apredica 24-hour HepG2 Assay for Cell Loss (AID 2282908).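 As to AC50: fit in both directions so a hit may be cell loss or gain.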 The conditions noted are these: high-content imaging. In short, it runs like this:
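Nuclei stained with Hoechst 33342 after formaldehyde fixation (3.7%) were imaged at 20x to count cells. Exposure lasted 24 hr, at ten concentrations from 0.39 to 200 uM in duplicate, with 0.5% v/v DMSO. Fit bidirectional, relative to DMSO.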

Experiment [4] in a line: APR_HepG2_MicrotubuleCSK_24hr: Apredica 24-hour HepG2 Assay for Microtubule CSK Stabilty (AID 2282909). The conditions noted are these: HepG2 microtubule cytoskeleton imaging, actives raise or lower the signal. In short, it runs like this:
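Fixed HepG2 cells were stained for alpha-tubulin and imaged after 24 hr exposure to ten concentrations spanning 0.39–200 uM in 0.5% DMSO. Signal change was fitted in both directions relative to DMSO; taxol was the positive control.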

Experiment [5] in a line: APR_HepG2_MitoticArrest_24hr: Apredica 24-hour HepG2 Assay for Mitotic Arrest (AID 2282910). The conditions noted are these: high-content imaging, actives raise or lower the signal. In short, it runs like this:
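Treatment lasted 24 hr in the human HepG2 line at 0.39–200 uM, solvent held at 0.5% DMSO. Fixed cells were stained with Hoechst 33342 and anti-phospho-histone H3, imaged at 20x, and analysed by gain- or loss-of-signal fitting against DMSO.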

Experiment [6] in a line: APR_HepG2_MitoMembPot_24hr: Apredica 24-hour HepG2 Assay for Mitochondrial Membrane Potential (AID 2282911). The conditions noted are these: imaging, actives raise or lower the signal. In short, it runs like this: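 HepG2, 24 hr dosing, 10 concentrations 0.39–200 uM, 0.5% DMSO final. Live-cell MitoTracker Red CMXRos 250 nM 30 min, then 3.7% formaldehyde fix. HCS fluorescence imaging, 20x; bidirectional fit vs DMSO baseline.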

A short description of experiment [7]: APR_HepG2_MitoMass_24hr: Apredica 24-hour HepG2 Assay for Mitochondrial Mass (AID 2282912). The conditions noted are these: high-content imaging, actives raise or lower the signal. In short, it runs like this:
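Endpoint is MitoTracker Red CMXRos (250 nM, 30 min, pre-fixation) intensity from 20x high-content imaging, nuclei located by Hoechst. Human HepG2 cells received ten concentrations from 0.39 to 200 uM in 0.5% DMSO for 24 hr, duplicate wells. Bidirectional fit relative to DMSO.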

Experiment [8] in a line: APR_HepG2_p53Act_24hr: Apredica 24-hour HepG2 Assay for p53 Activation (AID 2282913).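 Also: p53 protein immunofluorescence averaged per cell in HepG2 with Hoechst nuclei.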 The conditions noted are these: high-content imaging, actives raise or lower the signal. In short, it runs like this:
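Read-out: Cy5 immunofluorescence for p53 in fixed, permeabilized HepG2, imaged by HCS with Hoechst-defined nuclei. Dosing was 24 hr at 0.39–200 uM in 0.5% DMSO. Curves were fitted bidirectionally relative to DMSO.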

Experiment [9] can be described thus: APR_HepG2_CellCycleArrest_72hr: Apredica 72-hour HepG2 Assay for Cell Cycle Arrest (AID 2282914). The conditions noted are these: high-content imaging, actives raise or lower the signal. In short, it runs like this: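 HepG2, 72 hr exposure, 10-point 0.39–200 uM, duplicate, 0.5% DMSO final. Fix 3.7% formaldehyde 30 min RT, Triton X-100 0.5%, Hoechst 33342 2 ug/mL. ArrayScan 20x, six fields/well; DNA content per nucleus; bidirectional fit vs DMSO.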

A short description of experiment [10]: APR_HepG2_P-H2AX_72hr: Apredica 72-hour HepG2 Assay for H2AX Phosphorylation (AID 2282916).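 Also: phospho-histone H2A.x immunostain intensity per cell marking DNA damage.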 The conditions noted are these: imaging, actives raise or lower the signal. In short, it runs like this: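 Phospho-histone H2A.x immunofluorescence, multiplexed with Hoechst and c-Jun, quantified by high-content imaging. Compounds applied to HepG2 for 72 h across ten concentrations (0.39–200 uM, 0.5% DMSO), in duplicate; DMSO baseline.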

Experiment [11] in a line: APR_HepG2_MitoticArrest_72hr: Apredica 72-hour HepG2 Assay for Mitotic Arrest (AID 2282918). Particulars: high-content imaging, actives raise or lower the signal. In short, it runs like this:
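HepG2, 72 hr exposure, 0.39–200 uM in duplicate, 0.5% v/v DMSO final. Formaldehyde-fixed, Triton-permeabilized, anti-phospho-histone H3/FITC plus Hoechst. ArrayScan imaging at 20x; curves fit bidirectionally against DMSO baseline.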

The nature of experiment [12]: APR_HepG2_MicrotubuleCSK_72hr: Apredica 72-hour HepG2 Assay for Microtubule CSK Stabilty (AID 2282919). The conditions noted are these: HepG2 microtubule cytoskeleton, high-content imaging, actives raise or lower the signal. In short, it runs like this:
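Ten-point dosing (0.39–200 uM, 0.5% DMSO) of HepG2 for 72 hr, with taxol as the cytoskeletal positive control. The cells were formaldehyde-fixed and then stained with alpha-tubulin/Cy5 and Hoechst. Imaging at 20x used a −2 um Z offset for tubulin.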

Experiment [13] can be described thus: APR_HepG2_P-H2AX_24hr: Apredica 24-hour HepG2 Assay for H2AX Phosphorylation (AID 2282920). Particulars: high-content imaging, actives raise or lower the signal. In short, it runs like this: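 HCS fluorescence imaging of phospho-H2A.x immunostain (with Hoechst 33342 nuclear counterstain) in HepG2 after 24 hr compound exposure; 10 concentrations, 0.39–200 uM, duplicate wells, 0.5% v/v DMSO. Gain or loss of signal fitted relative to DMSO baseline.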

Experiment [14] in a line: APR_HepG2_StressKinase_72hr: Apredica 72-hour HepG2 Assay for Stress Kinase (AID 2282921). Particulars: HepG2 stress kinase (phospho-c-Jun) imaging, actives raise or lower the signal. In short, it runs like this:
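Stress kinase signal is phospho-c-Jun immunofluorescence (1:500 primary, Cy3 secondary) in fixed, permeabilized human HepG2 cells imaged at 20x. Exposure lasted 72 hr over ten concentrations from 0.39 to 200 uM, 0.5% DMSO, in duplicate. Bidirectional fit versus DMSO.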

Experiment [15] is described as follows: APR_HepG2_StressKinase_24hr: Apredica 24-hour HepG2 Assay for Stress Kinase (AID 2282922). The conditions noted are these: HepG2 stress kinase (phospho-c-Jun) imaging, actives raise or lower the signal. In short, it runs like this:
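After 24 hr compound treatment (up to 200 uM, final DMSO 0.5% v/v), HepG2 cells are fixed and multiplex-labeled; phospho-c-Jun intensity is captured by high-content fluorescence imaging and analyzed relative to DMSO.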

Experiment [16] can be described thus: APR_HepG2_p53Act_72hr: Apredica 72-hour HepG2 Assay for p53 Activation (AID 2282923).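 Also: average cellular p53 protein immunofluorescence intensity in HepG2 cells.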 Particulars: high-content imaging, actives raise or lower the signal. In short, it runs like this: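 After 72 h with compound (ten points, 0.39 to 200 uM, final DMSO 0.5% v/v), fixed HepG2 cells were labelled with sheep anti-p53 and Hoechst 33342 and imaged; gain or loss versus DMSO scored.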

Experiment [17] in a line: APR_HepG2_MitoMass_72hr: Apredica 72-hour HepG2 Assay for Mitochondrial Mass (AID 2282924).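 Also: MitoTracker Red CMXRos stain intensity per cell imaged as mitochondrial mass.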 Particulars: high-content imaging, actives raise or lower the signal. In short, it runs like this:
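Steps: treat HepG2 72 hr (0.39–200 uM, duplicate wells); load MitoTracker Red CMXRos, 250 nM, 30 min; fix with 3.7% formaldehyde, permeabilise with 0.5% Triton X-100; capture images, nuclei via Hoechst 33342; fit bidirectionally against DMSO.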

Experiment [18] is described as follows: APR_HepG2_NuclearSize_72hr: Apredica 72-hour HepG2 Assay for Nuclear Size (AID 2282925). The conditions noted are these: high-content imaging, actives raise or lower the signal. In short, it runs like this: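 Compounds (0.39–200 uM, final DMSO 0.5%) were applied to HepG2 for 72 hr. Cells were then formaldehyde-fixed, permeabilized and labelled with Hoechst 33342. Nuclear diameter was quantified from six images per well.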

Regarding `O=c1[nH]sc2ccccc12`, the result in [1], in experiment [2], in experiment [6], in [12], in experiment [15] and in experiment [18] was inactive. The AC50 – broadly, the concentration giving half of the maximal activity seen – in [3] is 29 µM (active); in experiment [4], 38.2 µM (active); in experiment [5] it was 13.5 µM (active); in experiment [7] it was 15.7 µM (active); in experiment [8], 29.3 µM (active); in experiment [9], 21.4 µM (active). The AC50 is 46.1 µM (active) in experiment [10]; 9.46 µM (active) in [11]; 5.7 µM (active) in experiment [13]; 50.4 µM (active) in experiment [14]; 48.5 µM (active) in experiment [16]; 13.6 µM (active) in [17].

For `O=C1c2ccccc2C(=O)N1CCc1noc(-c2ccc(CN3CCCCCC3)s2)n1`, the call in [1], in [2], in [3], in experiment [4], in experiment [5] and in [6] was inactive. For the same molecule, the outcome in experiment [7], in experiment [8], in experiment [9], in [10], in experiment [11] and in experiment [12] was inactive. The molecule was called inactive in experiment [13], in experiment [14], in experiment [15], in [16], in experiment [17] and in experiment [18].

On to `CC(C)(C)c1csc(-c2cc3cc(OCc4ccccc4CC(=O)O)ccc3o2)n1`, for which the call in experiment [1], in experiment [2], in experiment [3], in [4], in [5] and in experiment [6] was inactive. Besides, the call in experiment [7], in [8], in experiment [9], in experiment [10], in experiment [11] and in experiment [12] was inactive. Further, the molecule was classed as inactive in experiment [13], in [14], in experiment [15], in experiment [16], in [17] and in experiment [18].

With `Clc1ccccc1C(c1ccccc1)(c1ccccc1)n1ccnc1`, the molecule was called inactive in [1], in experiment [6], in experiment [7], in [8], in experiment [12] and in experiment [17]. The half-maximal activity concentration (AC50) in experiment [2] is 72.3 µM (active); in [3] it was 20.3 µM (active); in experiment [4], 30.7 µM (active); in [5] it was 31.6 µM (active); in experiment [9] it was 13.8 µM (active); in experiment [10] it was 25.8 µM (active). Also, the half-maximal activity concentration (AC50) in [11] is 24.8 µM (active); in experiment [13], 79.4 µM (active); in [14] it was 29.3 µM (active); in experiment [15], 62 µM (active); in experiment [16], 29.8 µM (active); in experiment [18] it was 55.5 µM (active).

For `O=C=NCCCCCCN=C=O`, the result in experiment [1], in [2], in experiment [3], in [4], in experiment [5] and in [6] was inactive. Further, the molecule was called inactive in [7], in experiment [8], in [9], in experiment [10], in experiment [11] and in [12]. Further, the molecule was classed as inactive in experiment [13], in [14], in experiment [15], in experiment [16], in [17] and in experiment [18].

Regarding `CCCCOC(=O)c1ccc(O)cc1`, the molecule was called inactive in [1], in [2], in experiment [3], in experiment [4], in experiment [5] and in experiment [6]. In addition, the result in experiment [7], in experiment [8], in experiment [9], in [10], in [11] and in [12] was inactive. Moreover, the result in [13], in experiment [14], in experiment [15], in experiment [16], in [17] and in experiment [18] was inactive.

With `CCN(CC)C(=O)c1cc(S(=O)(=O)Cc2ccccc2)c(N2CCC(c3ccccc3)CC2)cc1N(CC)CCN(C)C`, the AC50 in experiment [1] is 75.9 µM (active); in experiment [3], 5.48 µM (active); in experiment [4], 11.1 µM (active); in [5] it was 1.59 µM (active); in [7], 23.1 µM (active); in [8], 18.6 µM (active). For the same molecule, the AC50 was 3.21 µM (active) in [9]; 0.876 µM (active) in experiment [10]; 1.12 µM (active) in [11]; 7.7 µM (active) in experiment [12]; 1.93 µM (active) in experiment [13]. Also, the result in experiment [2], in experiment [6], in experiment [14], in [15], in [16] and in [17] was inactive. Also, the molecule was classed as inactive in experiment [18].
